Experimental data taken from PubChem BioAssay AID504339 (National Center for Advancing Translational Sciences (NCATS), 2011).
The whole screen tested about 390,000 compounds, of which about 17,000 (4.4%) were called active. About 8% were inconclusive and are not listed. This is one part of a sample in which actives are shown more often than they occur. Unmarked numbers belong to inactive results. The call rests on the fitted dose curve; in most records, active means well fitted inhibition curve with a large enough effect; inconclusive means small, poorly fitted or top-dose-only effect; inactive means no such curve, though single readings can be large or run the other way.

Molecular target: Lysine-specific demethylase 4A (Homo sapiens) (UniProt O75164)
Sequence (O75164 whole entry, looked up, the tested form may be a part): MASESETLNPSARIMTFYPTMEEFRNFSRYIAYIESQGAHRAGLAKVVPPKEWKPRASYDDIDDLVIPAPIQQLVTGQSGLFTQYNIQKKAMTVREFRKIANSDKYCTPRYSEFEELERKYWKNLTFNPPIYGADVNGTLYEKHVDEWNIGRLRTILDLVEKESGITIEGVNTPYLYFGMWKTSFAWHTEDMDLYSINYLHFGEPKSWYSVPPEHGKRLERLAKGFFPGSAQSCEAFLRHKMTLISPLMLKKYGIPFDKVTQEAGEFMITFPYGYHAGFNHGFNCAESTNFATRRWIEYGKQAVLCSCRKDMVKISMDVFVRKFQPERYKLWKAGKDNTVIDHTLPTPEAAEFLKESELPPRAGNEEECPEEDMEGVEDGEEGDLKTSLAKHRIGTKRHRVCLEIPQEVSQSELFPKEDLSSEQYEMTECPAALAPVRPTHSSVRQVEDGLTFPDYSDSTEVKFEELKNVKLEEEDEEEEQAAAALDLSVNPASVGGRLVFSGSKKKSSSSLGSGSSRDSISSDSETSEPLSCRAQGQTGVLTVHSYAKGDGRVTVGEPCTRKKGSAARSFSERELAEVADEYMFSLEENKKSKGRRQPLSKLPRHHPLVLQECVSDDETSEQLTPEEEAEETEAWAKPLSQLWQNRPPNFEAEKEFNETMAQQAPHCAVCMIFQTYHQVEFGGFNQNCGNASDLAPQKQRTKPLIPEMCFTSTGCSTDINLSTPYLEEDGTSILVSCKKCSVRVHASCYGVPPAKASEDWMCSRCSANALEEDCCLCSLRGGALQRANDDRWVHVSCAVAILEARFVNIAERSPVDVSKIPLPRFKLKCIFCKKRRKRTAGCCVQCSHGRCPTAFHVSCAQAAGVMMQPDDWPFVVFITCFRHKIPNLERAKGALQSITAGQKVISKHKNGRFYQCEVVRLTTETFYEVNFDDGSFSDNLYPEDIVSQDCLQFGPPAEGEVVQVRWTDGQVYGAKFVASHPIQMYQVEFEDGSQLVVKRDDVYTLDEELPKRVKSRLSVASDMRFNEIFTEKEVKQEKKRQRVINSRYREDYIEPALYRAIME
Experiment: qHTS Assay for Inhibitors of JMJD2A-Tudor Domain; further: nearly all actives have a fitted effect of over 50% in size
Settings: AlphaScreen JMJD2A-Tudor / H3K4me3 peptide binding; series mostly up to 114 µM; activity change, negative = inhibition: at the top concentration
On the % scale 0 is the no-effect control and ±100 the full control effect; potency means the concentration at half of the fitted maximal effect.

| Structure (SMILES) | activity change, negative = inhibition | Potency |
| --- | --- | --- |
| CC(C)(C)NS(=O)(=O)c1ccc(NC(=O)NC2CCCCC2)cc1 | -9.35% | – |
| CCOc1ccc(-n2c(C)nc3c(cnn3-c3ccc(C)cc3)c2=O)cc1 | 2% | – |
| CNc1ccc(-c2nc(-c3ccccc3C)no2)cc1[N+](=O)[O-] | -1.66% | – |
| COc1cc(C2C(C(=O)c3cccs3)=C(O)C(=O)N2CCN2CCOCC2)ccc1OCCC(C)C (centres undefined) | -16.8% | – |
| Cc1ccc2ncc(C(=O)Nc3ccc(OC(F)(F)F)cc3)c(=O)n2c1 | -2.55% | – |
| Cc1ccc(Cl)cc1NC(=O)CCS(=O)(=O)c1ccc(Br)s1 | -32.1% | – |
| Cc1ccc(C)c2c1cc(C)c1nnc(SCC(=O)Nc3cccc(C(=O)O)c3)n12 | – | 12.6 µM (active) |
| COc1ccc(-c2cc(=O)c3c(O)cc(O[C@@H]4O[C@H](CO[C@@H]5O[C@@H](C)[C@H](O)[C@@H](O)[C@H]5O)[C@@H](O)[C@H](O)[C@H]4O)cc3o2)cc1O | – | 20 µM (active) |
| Cc1ccc(C2C=C(c3ccc(Cl)cc3)Nc3nc(NC(=O)CCC(=O)O)nn32)cc1 (centres undefined) | – | 79.4 µM (active) |
| Cc1ccc(-c2nc3cccc(C)n3c2Nc2ccc3c(c2)OCCO3)cc1 | – | 11.2 µM (active) |
| O=[N+]([O-])c1ccccc1S(=O)(=O)Nc1cccc2cccnc12 | – | 56.2 µM (active) |
| CNC(=O)NC(=O)CSc1nnc(-c2ccc(F)cc2)n1CC1CCCO1 (centres undefined) | -27.5% | – |
| Cc1ccc(CNC(=O)CSC2=Nc3ccccc3C3=NC(C)C(=O)N23)cc1 (centres undefined) | -6.62% | – |
| COc1ccccc1-n1c(SCC(=O)Nc2cccc(C(=O)O)c2)nnc1-c1ccccc1O | 7.56% | – |
| COc1ccc(CCN=C2SCC(=O)N2Cc2ccccc2)cc1OC | -12.9% | – |
| CCOc1ccc(C2c3[nH]c4ccccc4c3CCN2Cc2cn(CC)nc2C)cc1 (centres undefined) | -29.1% | – |
| O=S(=O)(O)c1cc2onnc2c2ccccc12 | – | 50.1 µM (active) |
| CCC(=O)Nc1ccccc1-c1nc2ccccc2n(CC(=O)Nc2ccc(C)c(C)c2)c1=O | -12.6% | – |
| O=c1c(NCc2cccs2)nccn1-c1ccccc1 | – | inactive |
| CC1=C(c2ccc(C)cc2)S(=O)(=O)NC1=NCCCN1CCN(c2cc(C)ccc2C)CC1 | -18.2% | – |
| CCOc1ccc(CNC(=O)c2cc(-c3ccc(Cl)s3)nc3ccccc23)cc1 | -6.83% | – |
| CCN(CC)P(=O)(/C(Cl)=C\Nc1c(C)n(C)n(-c2ccccc2)c1=O)N(CC)CC | – | 15.8 µM (active) |

| Structure (SMILES) | activity change, negative = inhibition | Potency |
| --- | --- | --- |
| CCc1cc(-c2n[nH]c(=S)n2CC(C)C)cs1 | – | 28.2 µM (active) |
| CCC(=O)N1c2ccccc2CC1C(=O)N1CCN(c2ccccc2F)CC1 (centres undefined) | 17.2% | – |
| COc1ccc(C2/C(=C(/O)c3ccc(OC(C)C)cc3)C(=O)C(=O)N2CCCN2CCOCC2)cc1 (centres undefined) | -6.85% | – |
| COc1ccc2c(c1)CCc1c(C(=O)Nc3cc(C)ccc3O)noc1-2 | -14% | – |
| Cc1cc(N2C(=O)C(=O)/C(=C(/O)c3ccccc3)C2c2cccc(Br)c2)no1 (centres undefined) | -28.3% | – |
| CCOc1ccc(N2CC(C(=O)NCc3ccccn3)CC2=O)cc1 (centres undefined) | -5.52% | – |
| Brc1ccccc1C1Nc2cccc3cccc(c23)N1 | – | 50.1 µM (active) |
| N#Cc1c(C(F)(F)F)cc(-c2ccc(Cl)cc2)nc1SCC(=O)O | -19.7% | – |
| Cc1ccc(C)c(N2CCN(C(=O)CCc3c(C)nc4c(c3C)c(=O)n(C)c(=O)n4C)CC2)c1 | -7.41% | – |
| COc1ccc(/C(C)=N/NC(=O)c2ccc3nc[nH]c3c2)cc1 | -1.03% | – |
| COC(=O)c1ccc(C(NC(=O)OCc2ccccc2)/C(C)=C/[C@@H](C)C(=O)NCc2ccc(OC)c(OC)c2)cc1 (some centres undefined) | -17.3% | – |
| Cc1onc(-c2ccccc2Cl)c1C(=O)NCCn1ccc2ccccc21 | 1.65% | – |
| Cc1cc(C)cc(NS(=O)(=O)c2ccc3[nH]cc(C(=O)N4CCCCC4)c(=O)c3c2)c1 | -28.7% | – |
| COc1ccc(OC)c(NC(=O)CSc2nc3ccccc3nc2N2CCCCC2)c1 | -8.59% | – |
| COc1ccc(C2CC(=O)Nc3c2c(=O)nc2c(C)cccn32)cc1OC (centres undefined) | -18.9% | – |
| O=C(Nc1cc(C(F)(F)F)ccc1Cl)c1nc2ccccc2nc1N1CCCCC1 | -28% | – |
| CNC(=O)[C@]1(C(F)(F)F)C[C@H](CCc2ccccc2)CCCO1 | -17.2% | – |
| COc1ccccc1CN1CCN(Cc2cc(OC)c(OC)cc2OC)CC1 | – | 7.08 µM (active) |
| CC(C)c1ccc(NC(=S)NC2CC3C=CC2C3)cc1 (centres undefined) | -10% | – |
| COc1cc(OC)c(NC(=O)Cc2ccc(-n3c(C)nc4cccnc43)cc2)cc1Cl | -23.1% | – |
| CCCOc1ccccc1-c1nc(SCCC(=O)O)n[nH]1 | -21.8% | – |
| CCOC(=O)c1ccc(NC(=O)c2ncn(-c3ccccc3)n2)cc1 | -1.37% | – |

| Structure (SMILES) | activity change, negative = inhibition | Potency |
| --- | --- | --- |
| Oc1cccc(/C=N/Nc2ccc(Cl)nn2)c1O | – | 63.1 µM (active) |
| CC(=O)N1c2ccccc2N(Cc2ccc([N+](=O)[O-])cc2)C(=O)C1(C)C | -30.2% | – |
| CCc1ccccc1NC(=O)Cc1ccc(NC(=O)N2CCCCc3ccccc32)cc1 | -15% | – |
| COn1c(=O)c(=O)n(OC)c2ccccc21 | -17.5% | – |
| Cc1oc2ncnc(N3CCOCC3)c2c1C(=O)NCCc1ccccc1 | 8.74% | – |
| CCCCOc1ccc(C(=O)N2CC(=O)Nc3ccc(Br)cc3C2c2ccc(F)cc2)cc1 (centres undefined) | -23.9% | – |
| Cc1cccc(NC(=S)NCCc2ccc(Cl)cc2)c1C | -20.7% | – |
| COC(=O)c1ccc(NC(=O)c2cc(S(=O)(=O)N3CCC(C)CC3)cn2C)cc1 | -10.5% | – |
| CCc1ccc(NC(=O)Cn2c(=O)n(CCC(=O)NCc3ccc4c(c3)OCO4)c(=O)c3ccccc32)cc1 | -9.21% | – |
| Cc1ccccc1C(=O)Nc1ccc(N2CCCCCC2)cc1 | – | 14.1 µM (active) |
| Cn1c(SCc2ccc(F)cc2)nnc1-c1ccncc1 | -2.9% | – |
| Cc1ccc(CN2CCC(CNC(=O)c3cnn(-c4ccccc4Cl)c3C3CCN(C(=O)OC(C)(C)C)CC3)CC2)cc1 | -31.4% | – |
| COc1ccc2c(c1OC)C(=O)N(c1ccc(O)cc1)C2 | 0% | – |
| COC(=O)C1(C)NC(c2ccc(F)cc2)C2C(=O)N(c3ccccc3)C(=O)C21 (centres undefined) | 1.31% | – |
| Cc1cc([N+](=O)[O-])ccc1NS(=O)(=O)c1ccccc1 | -13.1% | – |
| COc1ccc(-c2noc(CCC(=O)N(C)c3ccccc3C)n2)cc1 | -3.42% | – |
| Cc1nc(SCC(=O)NC2CCCC2)[nH]c(=O)c1C | -10.3% | – |
| CN(C(=O)CSc1nc2ccccc2n1Cc1ccccc1C#N)c1ccccc1 | -17.2% | – |
| CN(C)CCOCCOc1ccc(Cl)c2ccccc12 | – | 3.16 µM (active) |
| COc1ccc(Cn2c(C(=O)O)c(CNCCc3cccs3)c3ccc(OC)cc32)cc1 | -11% | – |
